Bioassay records: PubChem, National Center for Advancing Translational Sciences (NCATS)
Shown are actives, neighbours in structure and some others; about 21% of the full set was active somewhere.
CHX counter: counter-screen hit for Shiga toxin inhibitors, cycloheximide; cell reporter, cycloheximide protein synthesis inhibition counterscreen; max response, %; 12% of 300,000 active; in the data active = max response mostly above about 13%, no sharp cut-off; inactive = mostly below about 14%; also: read at 38.3 µM for the half of the compounds with a filed dose; 0% is about no effect
Pf growth 96h: P. falciparum growth inhibition at 96 hours; P. falciparum luciferase reporter growth, 96 h; Potency, µM (top dose mostly 28.7 µM), inactives show at the highest dose activity change, negative = inhibition, hits mostly inhibitors; 6.9% of 320,000 active; AID 504834; also: potency is read from the fitted curve at half-maximal effect; % is scaled to controls: 0 for no effect and ±100 for the full control effect
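Infected RBCs, 2% Hct / 0.05% parasitemia final; luciferase-reporter P. falciparum; cpd 96 h, 37 C, 5% CO2; luciferase detection reagent; luminescence.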
Shiga toxin inh: inhibitors of Shiga toxin in Vero cells; Vero cells, Shiga toxin protein synthesis inhibition reporter; inhibition, % at 38.7 µM; 9.2% of 290,000 active; AID 2315; in the data active = inhibition mostly above about 28%, no sharp cut-off; inactive = mostly below about 43%; also: 0% is about no effect
Pf growth 48h: inhibits P. falciparum growth in the first generation, 48 h; 5.9% of 310,000 active; Potency, µM (doses to about 28.7 µM), inactives show at the top dose activity change, negative = inhibition, usual class: inhibitors; P. falciparum luciferase growth in erythrocytes, 48 h; AID 504832; also: potency is read from the fitted curve at half-maximal effect; % is scaled to controls: 0 for no effect and ±100 for the full control effect
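Firefly luciferase activity from engineered P. falciparum reports growth; inhibitors lower the luminescent signal. Cultures contained 2% hematocrit erythrocytes at 0.1% final parasitemia.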
NS1 inh: influenza NS1 inhibition; Potency, µM (top dose mostly 46.1 µM), inactives show top-dose activity, positive = more growth; 0.4% of 270,000 active; AID 2326; calls by dose curve; also: potency is read from the fitted curve at half-maximal effect; actives are rising curves; nearly all actives have a fitted effect of over 50% in size
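Growth recovery, yeast-based: influenza A NS1 expressed in S. cerevisiae causes slow growth, and suppressors are detected by OD600. The parent strain without NS1 is used as positive control.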
* = called active by the depositor; i = inactive; u = inconclusive; x = no result shown; [ ] = remark or other dose. Unless noted, calls follow the shape of the dose curve; as a rule, active = well fitted inhibition curve with a large enough effect; inconclusive = small, poorly fitted or top-dose-only effect, or another doubt; inactive = no such curve, though single readings can be large or run the other way.

SMILES | CHX counter | Pf growth 96h | Shiga toxin inh | Pf growth 48h | NS1 inh
Cc1ccc(C2(c3noc(CN(C)Cc4cnn(C)c4)n3)CCCC2)cc1 | -1 | 12µM* | 2 | 11% | 5%
Cc1cc(NC(=O)CSc2ccc3nnc(-c4ccccn4)n3n2)no1 | -1 | 12µM* | -3 | u | -5%
COc1cc(/C=C/C2=NC(=O)C(C)(C)O2)ccc1O | -3 | u | -16 | 8% | 4%
CCc1ccc(NC(=O)COC(=O)c2ccc(Cl)c(S(=O)(=O)N3CCCCCC3)c2)cc1 | -3 | 25% | -4 | 11% | 24%
CC(C)(C)OC(=O)NC(Cc1ccccc1)C(=O)N1CCC(C(=O)NCC(=O)Nc2ccc(F)cc2)CC1 (stereo not drawn) | 21 | 12µM* | 16 | u | 6%
COc1cc(OC)c(OC)cc1/C=C1\Oc2cc(OS(C)(=O)=O)ccc2C1=O | 0 | 243% | 13 | 9% | 2%
CCCCCCCC(=O)NNC(=O)CC(=O)Nc1ccccc1C(=O)O | -1 | 153% | -2 | 9% | 10%
CC(C)(C)OC(=O)[C@H](Cc1ccccc1)NC(=O)c1nc[nH]c1C(=O)N1CCN(c2ccccc2)CC1 | -2 | 42% | -3 | 12% | -7%
Cc1ccn2cc(C(=O)Nc3ccccc3N3CCOCC3)nc2c1 | 7 | u | 4 | 5% | -56%
O=C(Nc1ccc(F)c(Cl)c1)Nc1ccc(Cl)cn1 | -1 | 28% | 14 | 3% | 0%
CC(C)(C)n1cnc2cc(NCc3ccc(Br)cc3)ccc21 | 47* | -13% | 117* | -13% | -4%
COc1ccc(CCNC(=O)CSc2ccc(-c3cccs3)nn2)cc1OC | 6 | -25% | -12 | 3% | x
Cc1c(C(=O)NCC2CCCO2)oc2c(Cl)cccc12 (stereo not drawn) | x | 42% | x | 9% | x
Cc1cnc(C(=O)OCC(=O)c2csc(N3CCCCC3)n2)cn1 | 51* | -16% | 36 | -17% | 5%
Cc1cnc(C(=O)N(CC(C)C)c2c(N)n(CC(C)C)c(=O)[nH]c2=O)cn1 | x | 5% | x | -8% | x
CC(NC(=O)c1cc2c(=O)n3ccccc3nc2n(CC2CCCO2)c1=N)c1ccccc1 (stereo not drawn) | -3 | 19% | -10 | 13µM* | -2%
COc1cc(C2CC(=O)Oc3ccc(O)cc32)cc(OC)c1OC (stereo not drawn) | 9 | x | i | x | x
CCOc1cccc2cc(-c3csc(NC(=O)CCC(=O)NCCCN4CCC(C)CC4)n3)c(=O)oc12 | 41* | 37% | 83* | 195% | x
COC(=O)/C(=C\Nc1ccccc1N)c1ncc(C(F)(F)F)cc1Cl | 68* | -19% | 101* | x | -3%
COc1cc(C2NC(=O)NC(C)=C2C(=O)OC(C)C)ccc1OC(=O)c1ccco1 (stereo not drawn) | 1 | 5% | 3 | 15% | -2%
O=C(COc1ccccc1)Nc1nc2ccccc2[nH]1 | 46* | 120% | 65* | 190% | -13%
Fc1ccc(C2c3[nH]c4ccccc4c3CCN2Cc2cccn2-c2ncccn2)cc1 (stereo not drawn) | -2 | 18% | 1 | -3% | 0%
CC(=O)c1cccc(NC(=O)c2cc3ccccn3n2)c1 | 30* | u | 34 | x | -117%
O=C1c2ccccc2NC(c2ccc(-c3cccc(F)c3)o2)N1O (stereo not drawn) | x | 129% | x | 89% | x
Cn1c2ccccc2c2nn(-c3ccccc3)c(=O)cc21 | -2 | 10µM* | -21 | 1% | -5%
SMILES | CHX counter | Pf growth 96h | Shiga toxin inh | Pf growth 48h | NS1 inh
CCOC(=O)c1[nH]c(C)c(C(=O)Nc2ccc(C)c(C)c2)c1C | 15* | 5.9µM* | 13 | x | -6%
Cc1c(C(=O)NCCCN2CCOCC2)sc2nc(-c3ccccc3)cn12 | -2 | u | 13 | -5% | -4%
COc1cccc2cc(-c3ccnc(N)n3)oc12 | 33* | 476% | 107* | 15% | 7%
COc1ccc(C2c3ccc4ccccc4c3Oc3ncn(Cc4ccco4)c(=N)c32)cc1OC (stereo not drawn) | -3 | u | -9 | 13µM* | u
COc1ccc2nc(SCC(=O)N(C)C3CCCCC3)c(C#N)cc2c1 | 9 | 9%[5.75 µM] | -3 | u | 2%
CCc1ccc(OCCCCCn2ccnc2)cc1 | 3 | 35% | -1 | u | -20%
CC(C)c1nnc(NC(=O)c2nc(S(=O)(=O)Cc3ccccc3)ncc2Cl)s1 | 67* | 29% | 75* | -11% | 13%
Cc1ccc(CN2CCN(Cc3ccc(Oc4ncccn4)cc3)CC2CCO)cc1 (stereo not drawn) | -2 | u | -21 | -7% | 0%
Cc1ccccc1C(=O)N1CCN(c2ccc(NC(=O)c3ccco3)cc2Cl)CC1 | 4 | 1% | -3 | 3.3µM* | -104%
COc1cc(C=C(c2nc3ccccc3s2)c2nc3ccccc3s2)ccc1O | 23* | u | 10 | -18% | 10%
CC(C)NS(=O)(=O)c1cc(F)ccc1CN1C(=O)c2cccnc2C1=O | -3 | 2.1µM* | 4 | -9% | -2%
Fc1ccc(CSc2ccc(-c3ccc4c(c3)OCO4)nn2)cc1 | 11* | 26% | 6 | 19% | -2%
COc1cccc(NC(=O)COc2ccc(C(=S)N3CCN(C)CC3)cc2OC)c1 | 1 | u | 11 | u | 23%
O=C(Nc1ccc(-c2nc3ncccc3o2)cc1)c1ccc([N+](=O)[O-])o1 | -3 | -2% | 44 | 9.3µM* | -11%
COc1ccc(CCN(C)C(=O)CSc2nnc(-c3ccco3)o2)cc1OC | 14 | -22% | -38 | -14% | 7%
O=C(Nc1cccc(Cl)c1N1CCCC1)c1cc2ccccc2o1 | 28* | 1.3µM* | 29* | -2% | -40%
O=C(c1ccc(S(=O)(=O)N2CCOCC2)cc1)N1CCN(S(=O)(=O)c2ccc(Cl)s2)CC1 | -2 | 10% | 15 | -4% | -3%
COc1cc(NC(=O)Cc2cccs2)cc(OC)c1 | -3 | 10µM* | -6 | 1% | 1%
Cc1cccc2c1c1ccc3c(c1n2C)C(=O)C=CC3=O | 2 | u | 6 | 12µM* | 21%
CCOc1ccc(C(=O)Nc2ccc(NC(=O)c3ccccc3)c(C)c2)cc1[N+](=O)[O-] | -1 | 0.21µM* | -5 | 12% | 12%
CCOc1ccc(OCCC(=O)N(CC)CC(=O)Nc2ccccc2C(F)(F)F)cc1 | x | 8% | x | 5% | x
COc1ccccc1NC(=O)C1CCCN(S(=O)(=O)c2cnc[nH]2)C1 (stereo not drawn) | -3 | 0% | -10 | x | -9%
Cc1ccc(C(=O)CCS(=O)(=O)c2ccc(F)cc2)cc1 | 25* | 2% | 26* | 0% | -3%
O=C(N/N=C/c1cccc(O)c1)N/N=C/c1cccc(O)c1 | 28* | u | 55* | u | -7%
CCOc1ccc(N(Cc2cc3ccc(C)cc3[nH]c2=O)C(=O)COC)cc1 | 24* | u | 29 | -10% | -11%
CSc1ccc(/C=C/c2cc(=O)c3ccccc3[nH]2)cc1 | 15* | -6% | 74* | 1.9µM* | -12%
